Experimental data as given in PubChem BioAssay AID1159580 (chemical genetic matrix, 2015).
Among all 5,500 compounds or so, about 2,000 (36%) were called active. About 18% were inconclusive and are not listed. Cut-off read from the data, not from the text of the source: active = normalized growth mostly below about 0.91 (no sharp cut-off); inconclusive = no clear call, values can overlap the other calls; inactive = mostly above about 0.92. This is one part of the list.

Test: chemical genetic growth profiling, strain panel (AID 1159580);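 note: tested at 20 µM; growth read once vehicle control cultures reached saturation at 30 °C; 1 = growth at the plate median or of vehicle wells; lower values mean less growth of the strain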
Conditions: growth OD

Measured: normalized growth

CCOC(=O)[C@H](CCc1ccccc1)N[C@@H](C)C(=O)N1Cc2ccccc2C[C@H]1C(=O)O
inactive: S. cerevisiae deletion strains, locus YJR043C, strain POL32, active compounds read low 1.02 | S. cerevisiae deletion strains, locus YJR066W, strain TOR1, active compounds read low 0.98 | S. cerevisiae deletion strains, locus YKL009W, strain mrt4, active compounds read low 0.994 | S. cerevisiae deletion strains, locus YKL068W, active compounds read low 1 | S. cerevisiae deletion strains, locus YKL085W, strain MDH1 (second series), active compounds read low 1.01 | S. cerevisiae deletion strains, locus YKL085W, strain MDH1, active compounds read low 1.01 | S. cerevisiae deletion strains, locus YKL160W, strain elf1, active compounds read low 0.975 | S. cerevisiae deletion strains, locus YKL190W, strain CNB1, active compounds read low 1.01 | S. cerevisiae deletion strains, locus YKR001C, strain vps1, active compounds read low 0.986 | S. cerevisiae deletion strains, locus YKR026C, strain gcn3, active compounds read low 0.994 | S. cerevisiae deletion strains, locus YKR091W, strain srl3, active compounds read low 1 | S. cerevisiae deletion strains, locus YLL001W, strain dnm1, active compounds read low 0.998 | S. cerevisiae deletion strains, locus YLL026W, active compounds read low 1.01 | S. cerevisiae deletion strains, locus YLL041C, strain sdh2, active compounds read low 0.998 | S. cerevisiae deletion strains, locus YLR027C, strain aat2, active compounds read low 0.994 | S. cerevisiae deletion strains, locus YLR039C, strain RIC1, active compounds read low 1.05 | S. cerevisiae deletion strains, locus YLR058C, strain SHM2, active compounds read low 1.01 | S. cerevisiae deletion strains, locus YLR102C, strain apc9, active compounds read low 1.01 | S. cerevisiae deletion strains, locus YLR113W, strain HOG1, active compounds read low 0.963 | S. cerevisiae deletion strains, locus YLR221C, strain rsa3, active compounds read low 1.02 | S. cerevisiae deletion strains, locus YLR258W, strain gsy2, active compounds read low 0.999 | S. cerevisiae deletion strains, locus YLR262C, strain YPT6 (second series), active compounds read low 0.995 | S. cerevisiae deletion strains, locus YLR262C, strain YPT6, active compounds read low 1.07 | S. cerevisiae deletion strains, locus YLR268W, strain sec22, active compounds read low 1 | S. cerevisiae deletion strains, locus YLR320W, strain mms22, active compounds read low 0.996 | S. cerevisiae deletion strains, locus YLR330W, strain CHS5, active compounds read low 1 | S. cerevisiae deletion strains, locus YLR342W, strain FKS1 (second series), active compounds read low 1.02 | S. cerevisiae deletion strains, locus YLR342W, strain FKS1, active compounds read low 1.02 | S. cerevisiae deletion strains, locus YLR357W, strain rsc2, active compounds read low 0.975 | S. cerevisiae deletion strains, locus YLR370C, strain arc18, active compounds read low 0.985 | S. cerevisiae deletion strains, locus YLR371W, strain rom2, active compounds read low 1.01 | S. cerevisiae deletion strains, locus YLR384C, strain iki3, active compounds read low 1.01 | S. cerevisiae deletion strains, locus YLR418C, strain cdc73, active compounds read low 1 | S. cerevisiae deletion strains, locus YML016C, strain PPZ1, active compounds read low 1 | S. cerevisiae deletion strains, locus YML032C, strain rad52, active compounds read low 1 | S. cerevisiae deletion strains, locus YML120C, strain ndi1, active compounds read low 0.996 | S. cerevisiae deletion strains, locus YML124C, strain tub3, active compounds read low 1.01 | S. cerevisiae deletion strains, locus YMR058W, strain fet3, active compounds read low 1.01 | S. cerevisiae deletion strains, locus YMR078C, strain ctf18, active compounds read low 1 | S. cerevisiae deletion strains, locus YMR125W, strain sto1, active compounds read low 0.989 | S. cerevisiae deletion strains, locus YMR129W, active compounds read low 0.989 | S. cerevisiae deletion strains, locus YMR205C, strain PFK2, active compounds read low 1 | S. cerevisiae deletion strains, locus YMR223W, strain ubp8, active compounds read low 1.02 | S. cerevisiae deletion strains, locus YMR231W, strain pep5, active compounds read low 0.999 | S. cerevisiae deletion strains, locus YMR307W, strain GAS1, active compounds read low 0.979 | S. cerevisiae deletion strains, locus YNL067W, strain RPL9B, active compounds read low 0.995 | S. cerevisiae deletion strains, locus YNL071W, strain lat1, active compounds read low 0.998 | S. cerevisiae deletion strains, locus YNL183C, strain NPR1, active compounds read low 0.949 | S. cerevisiae deletion strains, locus YNL209W, strain ssb2, active compounds read low 0.994 | S. cerevisiae deletion strains, locus YNL233W, strain BNI4, active compounds read low 0.994 | S. cerevisiae deletion strains, locus YNL248C, strain rpa49, active compounds read low 0.957 | S. cerevisiae deletion strains, locus YNL250W, strain rad50, active compounds read low 1.01 | S. cerevisiae deletion strains, locus YNL271C, strain bni1, active compounds read low 1.02 | S. cerevisiae deletion strains, locus YNL298W, strain CLA4, active compounds read low 1.01 | S. cerevisiae deletion strains, locus YNL307C, strain MCK1, active compounds read low 1.02 | S. cerevisiae deletion strains, locus YNL322C, strain KRE1 (second series), active compounds read low 0.996 | S. cerevisiae deletion strains, locus YNL322C, strain KRE1, active compounds read low 1.01 | S. cerevisiae deletion strains, locus YNR049C, strain mso1, active compounds read low 1 | S. cerevisiae deletion strains, locus YNR052C, strain pop2, active compounds read low 1.01 | S. cerevisiae deletion strains, locus YOL006C, strain TOP1, active compounds read low 0.987 | S. cerevisiae deletion strains, locus YOL012C, strain htz1 1.52 | S. cerevisiae deletion strains, locus YOL147C, strain pex11, active compounds read low 1.01 | S. cerevisiae deletion strains, locus YOR001W, strain rrp6, active compounds read low 1.01 | S. cerevisiae deletion strains, locus YOR061W, strain CKA2, active compounds read low 1.01 | S. cerevisiae deletion strains, locus YOR069W, strain VPS5, active compounds read low 1 | S. cerevisiae deletion strains, locus YOR070C, strain gyp1, active compounds read low 1.01 | S. cerevisiae deletion strains, locus YOR080W, strain dia2, active compounds read low 1.01 | S. cerevisiae deletion strains, locus YOR083W, strain WHI5, active compounds read low 0.963 | S. cerevisiae deletion strains, locus YOR106W, strain vam3, active compounds read low 0.989 | S. cerevisiae deletion strains, locus YOR136W, strain idh2, active compounds read low 1.01 | S. cerevisiae deletion strains, locus YOR144C, strain elg1, active compounds read low 1.01 | S. cerevisiae deletion strains, locus YOR184W, strain ser1, active compounds read low 1 | S. cerevisiae deletion strains, locus YOR231W, strain MKK1, active compounds read low 0.974 | S. cerevisiae deletion strains, locus YOR265W, strain rbl2, active compounds read low 1.02 | S. cerevisiae deletion strains, locus YOR270C, strain vph1, active compounds read low 0.853 | S. cerevisiae deletion strains, locus YOR290C, strain snf2, active compounds read low 0.972 | S. cerevisiae deletion strains, locus YOR316C, strain cot1, active compounds read low 1.02 | S. cerevisiae deletion strains, locus YPL051W, strain arl3, active compounds read low 0.995 | S. cerevisiae deletion strains, locus YPL078C, strain atp4, active compounds read low 0.98 | S. cerevisiae deletion strains, locus YPL106C, strain sse1, active compounds read low 1 | S. cerevisiae deletion strains, locus YPL240C, strain hsp82, active compounds read low 1.02 | S. cerevisiae deletion strains, locus YPL241C, strain CIN2, active compounds read low 1.01 | S. cerevisiae deletion strains, locus YPL256C, strain CLN2, active compounds read low 0.962 | S. cerevisiae deletion strains, locus YPR119W, strain clb2, active compounds read low 1 | S. cerevisiae deletion strains, locus YPR141C, strain kar3, active compounds read low 1.01 | S. cerevisiae deletion strains, locus YPR163C, strain tif3, active compounds read low 1.01 | S. cerevisiae deletion strains, locus YPR167C, strain met16, active compounds read low 1.01 | S. cerevisiae deletion strains, strain wtn01, active compounds read low 1 | S. cerevisiae strains, strain wild type, active compounds read low 1.01
